# Data from paper PMC4336329 (PLoS ONE, 2015).
# Screen size: about 310,000 compounds; about 14,000 (4.5%) showed an effect of 50% or more. The effect is printed as a negative number. The full list was thinned out, with strong results kept by preference.
# Molecular target: human ether-à-go-go-related gene (hERG) potassium channel (human, UniProt Q12809)
# Test: primary screen, population patch clamp on CHO cells stably expressing hERG; higher = less effect of the substance
# 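Note: peak tail current of the secondary pulse compared with the same well before compound.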
# human ether-à-go-go-related gene (hERG) potassium channel, sequence (Q12809 whole entry, looked up): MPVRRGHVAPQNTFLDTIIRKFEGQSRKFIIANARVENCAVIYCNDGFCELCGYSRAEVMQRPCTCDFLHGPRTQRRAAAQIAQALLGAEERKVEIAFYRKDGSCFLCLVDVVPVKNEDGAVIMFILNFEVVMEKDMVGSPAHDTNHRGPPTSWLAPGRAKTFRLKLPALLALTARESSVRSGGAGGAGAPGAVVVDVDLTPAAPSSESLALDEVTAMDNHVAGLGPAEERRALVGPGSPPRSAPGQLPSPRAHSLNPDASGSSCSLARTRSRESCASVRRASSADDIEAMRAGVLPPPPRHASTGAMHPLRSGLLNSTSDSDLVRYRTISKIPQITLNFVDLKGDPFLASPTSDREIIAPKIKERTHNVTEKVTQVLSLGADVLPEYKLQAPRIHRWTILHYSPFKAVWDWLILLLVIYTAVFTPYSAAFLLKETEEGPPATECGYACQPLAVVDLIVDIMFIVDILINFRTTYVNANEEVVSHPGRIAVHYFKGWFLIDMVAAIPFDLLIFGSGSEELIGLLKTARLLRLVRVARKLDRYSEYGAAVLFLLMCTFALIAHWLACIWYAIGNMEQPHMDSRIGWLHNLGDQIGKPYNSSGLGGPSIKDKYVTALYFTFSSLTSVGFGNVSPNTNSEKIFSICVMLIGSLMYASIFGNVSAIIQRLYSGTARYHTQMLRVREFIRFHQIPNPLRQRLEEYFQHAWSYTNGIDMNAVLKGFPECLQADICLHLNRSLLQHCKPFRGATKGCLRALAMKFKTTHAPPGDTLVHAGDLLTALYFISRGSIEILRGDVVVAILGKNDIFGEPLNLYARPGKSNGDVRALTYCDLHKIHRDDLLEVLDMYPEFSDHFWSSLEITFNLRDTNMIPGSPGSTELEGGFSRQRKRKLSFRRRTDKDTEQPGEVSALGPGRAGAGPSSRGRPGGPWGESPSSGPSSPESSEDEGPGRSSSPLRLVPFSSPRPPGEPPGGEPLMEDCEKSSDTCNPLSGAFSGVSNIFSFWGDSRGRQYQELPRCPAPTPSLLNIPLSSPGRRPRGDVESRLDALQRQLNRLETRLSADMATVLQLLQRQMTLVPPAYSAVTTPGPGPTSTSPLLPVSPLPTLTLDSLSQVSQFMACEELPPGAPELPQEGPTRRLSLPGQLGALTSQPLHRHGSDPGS
row,Compound,"hERG current change (%, negative = inhibition) at 10uM"
1,Cc1ccccc1C(=O)NC(=S)NCc1cccnc1,31.9%
2,COc1cc(C(=O)NCC(c2ccco2)N2CCCC2)ccc1OCc1ccccc1 (stereo not shown),-40.5%
3,Cc1ccccc1CN1CCN(Cc2ccc3cccc(F)c3n2)CC1CCO (stereo not shown),-32.7%
4,COc1ccc(F)cc1C(=O)C1CCCN(Cc2cnc(C)s2)C1 (stereo not shown),-21%
5,O=C(Nc1ccc(NC(=O)C2CC2)nc1)c1cccs1,14%
6,Cl.OC(CNC1CCCC1)COc1ccccc1Br (stereo not shown),7.79%
7,O=C(Nc1nccs1)c1ccc(COc2ccc(F)cc2)o1,8.63%
8,O=C(Nc1ccc(C(=O)N2CCCCC2)cc1)c1ccc([N+](=O)[O-])cc1,-1.34%
9,O=C(c1ccc2c(c1)OCO2)N1CCC2(CC1)OCCO2,-10.6%
10,C[C@]12C=CC(=O)C=C1CC[C@H]1[C@@H]3C[C@@H](O)[C@](O)(C(=O)CO)[C@@]3(C)C[C@H](O)[C@@]12F,6.23%
11,COc1ccc(CNC(=O)c2ccc3c(c2)N(C)CCS3)cc1,-2.44%
12,COC(=O)c1cc(COC(=O)c2nc3nccc(C)n3n2)oc1C,15.7%
13,O=C(Nc1ccccc1)/C(=C/c1cccnc1)NC(=O)c1ccccc1,2.08%
14,O=C(c1cc(COc2ccc(F)cc2F)on1)N1CCOCC1,17.7%
15,O=C(Nc1cccc(Cl)c1N1CCOCC1)c1cccs1,-23.5%
16,COc1cccc(CN2CC(C(=O)NCCCc3ccc(C)cc3)CCC2=O)c1 (stereo not shown),-28.4%
17,OCCNCCCCOc1ccc(F)cc1,4.18%
18,Cl.N=c1n(CCCOc2ccc(Br)cc2)c2ccccc2n1CC(N)=O,-44.7%
19,O=C(CS(=O)(=O)c1ccccc1)N1CCN(c2ccccc2)CC1,2.36%
20,Cc1cccc(NC(=O)CN2CCN(C(=O)c3cncn3-c3ccc(F)cc3)CC2)c1C,-60.9%
21,CCN1CCN(c2c(Cl)cccc2NC(=O)c2ccco2)CC1,-73.4%
22,C[C@@H](NC(=O)c1nc[nH]c1C(=O)NCc1ccc(CNC(=O)OC(C)(C)C)cc1)c1ccccc1,6.47%

row,Compound,"hERG current change (%, negative = inhibition) at 10uM"
1,Cc1ccc(C)c(CN2CCC(CNC(=O)CCc3nnc4ccc(N5CCCCC5)nn34)CC2)c1,-30.3%
2,COc1ccc(F)cc1C(=O)C1CCCN(C(=O)CCc2ccccn2)C1 (stereo not shown),2.48%
3,Cc1ccc(-n2nnnc2SCC(=O)Nc2ccc(N3CCN(C)CC3)cc2)c(C)c1,-21%
4,O=C(c1ccccc1)N1CCN(Cc2cccc(Oc3ccccc3)c2)CC1,-50.1%
5,Cc1cc([N+](=O)[O-])nn1CCCC(=O)NCc1ccccc1,-5.8%
6,O=C(COc1ccc(F)cc1)Nc1ccc(-n2cnnn2)cc1,-49.5%
7,CCC(=O)N/N=C(\C)CC(=O)Nc1cccc([N+](=O)[O-])c1,9.57%
8,CCN(CC)CCCN1C(=O)c2oc3ccccc3c(=O)c2C1c1cc(OC)ccc1OC (stereo not shown),-13%
9,O=C(CSc1nnc(-c2cccnc2)n1Cc1ccco1)Nc1nc(-c2ccc(F)cc2)cs1,-70.6%
10,O=C(CCc1nc2ccccc2c(=O)[nH]1)N1CCN(C/C=C/c2ccccc2)CC1,-42.4%
11,CC(C)C(=O)N/N=C/c1ccc(OCc2ccccc2)cc1,17.8%
12,O=c1c2ccccc2nc(SCc2nnc(-c3ccccc3Br)o2)n1-c1ccccc1,-1.38%
13,CC(=O)N1CN(C2CC(C)(C)NC(C)(C)C2)Cc2c1sc1c2CCCC1,6.77%
14,Cc1csc(=O)n1CC(=O)OCC(=O)c1c(N)n(CC(C)C)c(=O)n(C)c1=O,-10.7%
15,COc1cnc(-c2ccccc2)nc1Oc1ccccc1C,-4.2%
16,COc1ccc(-c2nc(CN3CCCC(C(=O)NC4CCCC4)C3)c(C)o2)cc1 (stereo not shown),-64.4%
17,Cc1cc(C)nc(N(C#N)CC(=O)c2ccccc2)n1,-42.9%
18,Cc1ccc(CNC(=O)CCCNC(=O)c2ccc(Cl)cc2)n1C,2.05%
19,O=C(COC(=O)CNC(=O)c1cccc(Br)c1)Nc1nnc(-c2ccccc2)o1,-0.546%
20,Cn1c(N)c(C(=O)COC(=O)COc2ccc(Br)cc2)c(=O)n(C)c1=O,-72.6%
21,O=C(c1ccc(=O)oc1)N1CCN(C(c2ccccc2)c2ccccc2)CC1,-32.2%
